Giardia FBPA inh – inhibitors of Giardia lamblia fructose-1,6-bisphosphate aldolase | A8B2U2 | purified Giardia FBPA | Potency, µM (highest dose often 59.6 µM), hits mostly inhibitors | 290,000 compounds, 0.71% hits | AID 2451; note: nearly all actives have a fitted effect of over 55% in size
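Giardia FBPA (40 nM reagent) was preincubated 10 min at RT with compound (up to 57.5 uM final), then substrate plus GAPDH/TPI/NAD/arsenate coupling system with diaphorase/resazurin was added; resorufin fluorescence (525/598 nm) was read after 20 min.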
LmPK inh – inhibitors of Leishmania mexicana pyruvate kinase | Q27686 | purified LmPK, Kinase-Glo ATP luminescence, 1 h | Potency, µM (top dose mostly 57.5 µM), actives largely listed as inhibitors | 290,000 compounds, 0.37% hits | AID 1721
Target sequence (Q27686 whole entry, looked up): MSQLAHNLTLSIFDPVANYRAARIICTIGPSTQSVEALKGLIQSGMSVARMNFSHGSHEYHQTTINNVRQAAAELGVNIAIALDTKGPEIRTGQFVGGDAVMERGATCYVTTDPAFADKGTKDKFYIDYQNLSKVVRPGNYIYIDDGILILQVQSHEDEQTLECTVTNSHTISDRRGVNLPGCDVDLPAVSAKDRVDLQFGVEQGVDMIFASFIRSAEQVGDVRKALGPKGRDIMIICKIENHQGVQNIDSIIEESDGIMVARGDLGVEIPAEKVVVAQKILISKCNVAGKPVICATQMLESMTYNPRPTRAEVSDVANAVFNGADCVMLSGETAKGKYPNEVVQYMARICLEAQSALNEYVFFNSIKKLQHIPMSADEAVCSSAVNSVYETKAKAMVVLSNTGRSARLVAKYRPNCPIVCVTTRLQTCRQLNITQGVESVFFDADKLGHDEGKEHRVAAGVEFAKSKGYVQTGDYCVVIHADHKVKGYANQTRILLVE
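Screened at intermediate enzyme activity to detect both inhibitors and activators: LmPK at 0.1 nM, with a 0.5 nM enzyme column as activation reference. PEP 0.5 mM, ADP 0.1 mM; ATP detected by luminescence after 1 h.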
NS1 function inh – blocks influenza NS1 protein function; Potency, µM (series often up to 46.1 µM); AID 2326; 270,000 compounds, 0.4% hits; calls by dose curve; note: actives are rising curves; nearly all actives have a fitted effect of over 50% in size
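A cell-based growth assay was used: compounds that relieve NS1-induced slow growth of budding yeast raise OD600. Assay medium was yeast nitrogen base with ammonium sulphate and -URA supplement, pH 6.0, with 2% galactose.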
Cycloheximide cs – counter-screen hit for Shiga toxin inhibitors, cycloheximide. 300,000 compounds, 12% hits. cell reporter, cycloheximide protein synthesis inhibition counterscreen. max response, %; in the data active = max response mostly above about 13%, no sharp cut-off; inactive = mostly below about 14%; note: read at 38.3 µM for the half of the compounds with a filed dose
Shiga toxin inh – inhibitors of Shiga toxin in Vero cells | 290,000 compounds, 9.2% hits | Vero cells, Shiga toxin protein synthesis inhibition reporter | inhibition, % at 38.7 µM | AID 2315; in the data active = inhibition mostly above about 28%, no sharp cut-off; inactive = mostly below about 43%
A number is an active result; – = inactive; ? = inconclusive; · = not tested or not shown; [ ] = another dose, or the depositor's remark. Most compounds without a hit are left out; they make up all but 14% or so of the library. Unless noted, calls come from the whole dose curve; as a rule, active = well fitted curve in the direction sought with a large enough effect; inconclusive = small, poorly fitted or top-dose-only effect, or another doubt; inactive = no such curve, though single readings can be large; an effect the other way counts as inactive or inconclusive.

SMILES	Giardia FBPA inh	LmPK inh	NS1 function inh	Cycloheximide cs	Shiga toxin inh
CCn1cc(C(=O)O)c(=O)c2cc(F)c(N3CCN[C@@H](C)C3)c(F)c21	–	·	·	·	·
COC(=O)CCC(=O)N1CCCC(CO)(Cc2ccccc2F)C1 (stereo not drawn)	–	–	–	–	–
C=C(C)Cn1c(=O)c2c(nc3n2CCCN3Cc2ccccc2)n(C)c1=O	–	–	–	–	–
Cc1[nH]c(C)c(Cl)c(=O)c1Cl	–	·	·	·	·
CC(=O)Nc1ccc(NC(=O)C2CCCCC2C(=O)O)cc1 (stereo not drawn)	–	–	–	–	–
CCCN1C(=O)S/C(=C/c2ccc(N3CCOCC3)o2)C1=O	?	–	–	47	66
Cc1ccccc1C(=O)c1cccn1CC(=O)NCCCc1ccccc1	–	–	–	–	–
C#CCN(C)CCCOc1ccc(Cl)cc1Cl	–	–	–	27.5	80.6
O=C(NCCC1=CCCCC1)c1ccc(Br)o1	–	–	–	28.4	84.5
Cc1ccc2[nH]c3c(=O)n(CCN4CCOCC4)cnc3c2c1	–	–	–	39	61
CCCC[C@@H]1CCCO[C@@](C(=O)NCc2ccc(S(C)(=O)=O)cc2)(C(F)(F)F)C1	–	·	·	–	–
CSCC(=O)NC1CCCc2c1cnn2-c1cc(F)cc(F)c1 (stereo not drawn)	–	–	–	14	–
COc1cc(S(=O)(=O)N2CCN(c3ccccn3)CC2)ccc1Br	–	–	–	–	–
COc1ccc(-c2noc(CCC(=O)NCc3ccco3)n2)cc1	–	–	–	17	–
CC1C(NC(=O)/C(=N/OC(C)(C)C(=O)O)c2csc(N)n2)C(=O)N1S(=O)(=O)O (stereo not drawn)	–	·	·	·	·
COc1ccc(C(=O)Nc2ccccc2C(=O)N/N=C/c2ccncc2)cc1OC	–	14µM	–	–	–
CCC(=O)Nc1ccc(NCc2cccs2)cc1	–	–	–	–	–
COc1cc(C(=O)Nc2ccc3c(c2)ncn3C(C)(C)C)cc(OC)c1OC	–	–	–	–	–
CCCC(=O)NC(=S)Nc1ccc(N2CCN(C(=O)c3cccs3)CC2)cc1	–	–	·	–	–
Nc1c(-c2ccccc2)c(CN2CCOCC2)nn1-c1ccccc1	–	–	–	–	–
CN(C)S(=O)(=O)N1CCC(Oc2cccc(C(=O)NC3CCCCCC3)c2)CC1	·	–	–	–	–
O=C(c1cc2ccccc2o1)N1CCCCCC1	–	–	–	46	62
O=C(c1cccc(Br)c1)c1cn(-c2ccccc2)nc1C(=O)c1ccccc1	–	–	–	–	–
Cc1c(Cc2ccccc2)c(=O)oc2cc(OC(C)C(=O)NCC3CCC(C(=O)O)CC3)c(Cl)cc12 (stereo not drawn)	–	–	–	–	–
O=C(Nc1ccnc(=O)[nH]1)c1sc2ccccc2c1Cl	–	–	–	–	–
SMILES	Giardia FBPA inh	LmPK inh	NS1 function inh	Cycloheximide cs	Shiga toxin inh
CC(C)[C@@H](CC(=O)N[C@@H]1CCCC[C@H]1C(=O)N[C@H](CC(=O)N[C@@H](CCC(=O)O)CC(=O)O)Cc1ccccc1)NC(=O)C[C@H](CO)NC(=O)[C@@H]1CNCC[C@H]1N	–	·	·	·	·
CC(C)[C@H](NC(=O)OC(C)(C)C)c1nnc(S(=O)(=O)Cc2c(F)cccc2Cl)o1	–	–	–	34	–
CCOc1ccc(NC(=O)C2CCC(CNc3c(N4CCC(C)CC4)c(=O)c3=O)CC2)cc1 (stereo not drawn)	–	–	–	–	–
COc1ccc2nc(NC(=O)Nc3cccc4ccccc34)sc2c1	–	–	·	–	–
N=c1sccn1CC(=O)Nc1ccc(Cl)cc1[N+](=O)[O-]	–	–	–	–	–
Cc1ccc2[nH]c3c(c2c1)CCC3=O	–	–	–	–	–
CCCCCOc1ccc(C(=O)CCC(=O)N2CCCC2)cc1	–	–	–	22.0	51.4
CCCCCc1nc2c(=O)n(C)c3ccccc3c2o1	–[12.9 µM]	–	–	64	123
Cc1ccc(CCNC(=O)c2cc(-c3ccncc3)nc3ccc(S(=O)(=O)N4CCOCC4)cc23)cc1	–	–	–	–	–
COc1ccc(C)cc1NC(=O)c1ccc2c(c1)OCO2	–	–	–	48	97
O=C(/C=C/c1ccccc1Cl)c1ccc[nH]1	–	–	–	36.3	51.5
COc1ccc(NC(=O)c2oc3ccccc3c2NC(=O)c2ccco2)c(OC)c1	–	–	–	11	–
C=CCNC(=O)c1sc(-c2ccccc2)nc1C	–	–	–	17	42
Cc1ccc(C(=O)N[C@@H](C)CN2C3=NC[C@H](C)N3C[C@H]2Cc2ccc(O)cc2)cc1Br	–	–	–	–	–
Cc1ccc([S+](=O)([O-])N(c2ccccc2)[S+](=O)([O-])C(F)(F)F)cc1	–	·	·	·	·
COc1cccc(NC(=O)C2C3C=CC4(O3)C2C(=O)N(CCCN2CCCCC2)C4C(=O)NC2CCCCC2)c1 (stereo not drawn)	–	–	–	–	–
COc1ccc(CNC(=O)[C@H](C)[C@H]2C[C@]2(C)[C@H](NC(=O)OCc2ccccc2)c2ccccc2)cc1OC	–	·	·	·	·
CC(C)(C)c1ccc(NC(=O)Nc2ccc(F)cc2)cc1	–	–	–	42	68
O=C(Nc1nnc(-c2ccc3c(c2)CCCC3)o1)c1c(F)cccc1F	–	–	·	–	76.0
O=C(NCCC1=CCCCC1)C1COc2ccccc2O1 (stereo not drawn)	–	–	–	19.9	53.5
CS(=O)(=O)Nc1ccc(C(=O)NCCSCc2c(F)cccc2Cl)cc1	–	–	?	–	–
Cc1ccc2c(c1)N=C(c1ccc(F)cc1)CO2	–	?	–	41	111
Clc1ccccc1OCc1nnc(-c2ccccc2Br)o1	–	–	–	52.2	120.2
O=C(CCNC(=O)C1CCN(S(=O)(=O)c2ccc(F)cc2)CC1)NCc1ccc(Cl)cc1	·	–	–	–	–
CCN(CC)C(=O)Oc1ccc2c(c1)O/C(=C\c1ccco1)C2=O	–	–	–	27.4	48.6
SMILES	Giardia FBPA inh	LmPK inh	NS1 function inh	Cycloheximide cs	Shiga toxin inh
COc1cc(-c2n[nH]c(=S)n2-c2ccccc2C(F)(F)F)cc(OC)c1OC	–	17.8µM	–	–	–
O=C(NNC(=O)c1cccs1)c1ccc(F)cc1	–	–	–	21.7	49.9
COCCNC(=O)c1ccc2c(c1)nc(C)n2-c1cccc(Cl)c1	–	–	–	–	–
CC(C)CO/N=C1/C[C@@H](O)[C@@H](O)[C@@H]2[C@@H]3C(=O)N(Cc4ccccc4)C(=O)[C@H]3CC[C@@H]12	–[12.9 µM]	·	·	·	·
CCOC(=O)CN(Cc1cc(OC)cc(N(C)C)c1OC)C(=O)C1CC(CO[Si](C)(C)C(C)(C)C)=CN1C(=O)OC(C)(C)C (stereo not drawn)	–	·	·	–	–
COc1ccccc1Oc1ccc(-c2cnc3ccccc3n2)cc1[N+](=O)[O-]	–	–	–	62	73
Cc1ccccc1C(=O)NC1CCN(Cc2nnnn2CCc2ccccc2)CC1	–	–	–	–	–
COCc1ccc(C(=O)N(C)CC2CCCN(CCc3ccc(OC)cc3)C2)o1 (stereo not drawn)	–	–	–	34	77
CSc1cccc(NC(=O)c2cccc3cccnc23)c1	–	–	–	34	98
CSc1ccc(/C=N/NC(=O)C[n+]2ccccc2)cc1	–	–	–	–	–
Cc1nc(Nc2ccccc2F)c2oc3ccccc3c2n1	–	–	–	31.6	69.2
C=CCS/C(N)=N\N=C\c1c(O)ccc2ccccc12	–	–	–	44	114
CCC(C)C(=O)Nc1nc2ccc(S(C)(=O)=O)cc2s1 (stereo not drawn)	–	–	–	20	37
